From PubChem BioAssay AID1499 (Sanford-Burnham Center for Chemical Genomics, 2009)
Out of some 93,000 compounds screened, about 65 (0.07%) were called active.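 How the source made its calls: active means 10 µM primary screen giving 50% or more activity, confirmed by 40% or more on retest at that dose; inactive means the rest.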 What follows is part of a selection rich in actives, with near analogues and random picks from the rest.

These compounds were tested against Integrin beta-2 (Homo sapiens) + Integrin alpha-M (Homo sapiens) (UniProt P05107+P11215) (assay: enhancers of CD11b/CD18 adhesion to fibrinogen, primary screen, K562 cells, luminescence (AID 1499)). Conditions: ATPlite luminescence, at 10 µM, hits give high values.
Sequence of Integrin beta-2 (Homo sapiens) + Integrin alpha-M (Homo sapiens) (P05107 whole entry, looked up, other chains not shown): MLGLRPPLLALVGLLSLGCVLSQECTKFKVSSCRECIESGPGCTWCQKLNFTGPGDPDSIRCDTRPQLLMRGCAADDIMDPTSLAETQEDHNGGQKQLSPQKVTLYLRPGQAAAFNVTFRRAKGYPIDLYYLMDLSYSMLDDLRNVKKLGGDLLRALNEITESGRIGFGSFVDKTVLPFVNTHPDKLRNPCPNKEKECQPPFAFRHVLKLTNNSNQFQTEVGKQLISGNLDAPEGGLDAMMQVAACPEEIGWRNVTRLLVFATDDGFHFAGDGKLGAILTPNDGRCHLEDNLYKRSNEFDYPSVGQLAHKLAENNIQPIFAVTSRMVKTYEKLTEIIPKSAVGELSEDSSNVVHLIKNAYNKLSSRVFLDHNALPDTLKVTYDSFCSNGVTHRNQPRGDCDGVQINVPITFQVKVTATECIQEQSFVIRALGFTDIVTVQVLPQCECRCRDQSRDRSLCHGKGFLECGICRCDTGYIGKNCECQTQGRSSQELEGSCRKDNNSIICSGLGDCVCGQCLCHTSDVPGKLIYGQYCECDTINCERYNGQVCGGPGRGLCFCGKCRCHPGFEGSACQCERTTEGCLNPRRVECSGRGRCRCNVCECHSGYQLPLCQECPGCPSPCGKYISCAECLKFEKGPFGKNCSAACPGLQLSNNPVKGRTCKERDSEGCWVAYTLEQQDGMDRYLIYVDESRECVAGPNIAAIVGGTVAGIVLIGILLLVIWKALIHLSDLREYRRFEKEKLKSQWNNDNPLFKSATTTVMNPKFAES

Compound	activation
O=C(COC(=O)Cc1ccc(F)cc1)Nc1cc(S(=O)(=O)N2CCOCC2)ccc1N1CCCC1	-2.5% (inactive)
COc1ccc(CCNC(=O)CSc2nc(-c3ccc(OC)c(OC)c3)ccc2C#N)cc1	8.9% (inactive)
CC(C)Nc1nnc(SCC(=O)/C=C2\N(C)c3ccccc3C2(C)C)s1	0% (inactive)
Cc1cc([N+](=O)[O-])ccc1NC(=O)C1CCCO1 (configuration not stated)	1.8% (inactive)
COc1ccc(Br)cc1CN(C)CC(=O)Nc1cc([N+](=O)[O-])ccc1OC	-0.1% (inactive)
COc1ccc(NC(=O)c2ccc(C#CC(C)(C)O)cc2)cc1	2.8% (inactive)
CCn1c2ccccc2c2cc(NC(=O)COC(=O)c3ccccc3Br)ccc21	0.6% (inactive)
COC(=O)Cc1ccc(NC(=S)NCc2ccccc2)cc1	1.6% (inactive)
CC(C)(C)c1ccc(C(=O)NCc2nnc(SCC(=O)N3CCCc4ccccc43)n2-c2ccccc2)cc1	-4.7% (inactive)
Cc1ccc(S(=O)(=O)C2C(=O)NC3(C)CC2c2ccccc2O3)cc1 (configuration not stated)	0.7% (inactive)
Clc1cccc(N=C2NN=C(c3ccc4c(c3)OCCO4)CS2)c1	4.8% (inactive)
Cc1cc2oc(=O)cc(CN3CCN(S(=O)(=O)c4cccs4)CC3)c2cc1C(C)C	-0.5% (inactive)
O=C(/C=C/c1ccccc1)Nc1nnc(SCC(=O)c2ccc3ccccc3c2)s1	59.6% (inactive)
Cc1nc(-c2ccc(NC(=O)c3cccs3)cc2)cs1	-4.6% (inactive)
CC(C)CCSc1ncnc2c1oc1nc3c(cc12)COC(C)(C)C3	6.2% (inactive)
COc1ccc(OCC(O)CNC(=O)Nc2ccc(Cl)cc2)cc1 (configuration not stated)	7.7% (inactive)
COc1cc(Cl)c(C)cc1NC(=O)COC(=O)c1cc(SC)ccc1Cl	0.1% (inactive)
O=C(CCCN1C(=O)/C(=C/c2ccco2)SC1=S)Nc1ccccc1	2.1% (inactive)
COc1cc(C(=O)NCc2nnc(SCC(=O)Nc3nc4ccc(C)cc4s3)o2)cc(OC)c1OC	10.4% (inactive)
CSCCC(NC(=O)c1cc([N+](=O)[O-])cc([N+](=O)[O-])c1)c1nc2ccccc2[nH]1 (configuration not stated)	22% (inactive)
O=C1N(Cc2ccc3c(c2)OCO3)c2ccccc2C1(O)c1c[nH]c2ccccc12 (configuration not stated)	65.9% (active)
Cc1cccc(-n2c(C)cc(/C=N/NC(N)=S)c2C)c1	-1.9% (inactive)
Cc1cccc(OCc2ccc(C(=O)Nc3ccc(F)cc3)cc2)c1	-6.2% (inactive)

Compound	activation
N#Cc1c(-c2ccc(F)cc2)cc(C2CC2)nc1SCC(=O)c1cccs1	12.6% (inactive)
CCOC(=O)c1c(NC(=O)C2CCN(S(=O)(=O)c3ccc(Cl)cc3)CC2)sc2c1CCCC2	15.1% (inactive)
CC(C)(C)OC(=O)N/N=C/c1ccc(C(=O)O)cc1	0.2% (inactive)
Cc1c(C(=O)NCCN2C(=O)S/C(=C\c3cccs3)C2=O)cccc1[N+](=O)[O-]	23% (inactive)
CCCC/C(C)=N/NC(=O)NC1CCCCC1	-0.9% (inactive)
O=C(CSc1nc2ccccc2c(=O)n1CCCO)N1CCc2ccccc21	2.1% (inactive)
C=CCn1c(SCn2nnc3ccccc3c2=O)nnc1-c1ccc(Cl)cc1	4.1% (inactive)
COc1ccc(-c2csc(NC(=O)CCCc3cccs3)n2)cc1	-1.8% (inactive)
O=C(Nc1ccccc1Cl)c1ccccc1S(=O)(=O)c1ccccc1[N+](=O)[O-]	1% (inactive)
COc1cc2c3c(c1)/C(=C1/SC(=S)NC1=O)C(=O)N3C(C)(C)C=C2C	-7.7% (inactive)
CC(NC(=O)CSc1nc2c(cc1C#N)CN(C)CC2)c1ccccc1 (configuration not stated)	-1.5% (inactive)
c1ccc(C2=Nc3cccc4cccc(c34)N2)cc1	7% (inactive)
COc1cc(OC)c(C(=O)Nc2ccccc2-c2ccccc2)cc1OC	6.2% (inactive)
Cc1ccc(-c2csc(NC(=O)c3cccs3)n2)cc1	3.8% (inactive)
O=C(CCCCCNC(=O)c1ccccc1)N/N=C/c1ccccc1	-6.5% (inactive)
N#Cc1c(NC(=O)c2ccc(N3CCOCC3)c([N+](=O)[O-])c2)sc2c1CCCC2	-0.4% (inactive)
O=C(COC(=O)Cn1cnc2ccccc21)Nc1cccc2c1C(=O)c1ccccc1C2=O	7.9% (inactive)
COc1ccc(CN2C(=O)CC(Cc3ccc(C)cc3)C2=O)cc1OC (configuration not stated)	-1.2% (inactive)
COCCn1c(=NC(=O)c2ccccc2[N+](=O)[O-])sc2cc(S(C)(=O)=O)ccc21	2% (inactive)
COCCn1c(C)cc(C2=NNC(=Nc3ccc(F)cc3)SC2)c1C	120% (active)
CSCC[C@H](NC(=O)OC(C)(C)C)C(=O)N/N=C/c1cc2ccc(C)cc2nc1Cl	1.8% (inactive)
COc1ccc([N+](=O)[O-])cc1NC(=O)C(C)OC(=O)C1c2ccccc2Oc2ccccc21 (configuration not stated)	-2.2% (inactive)
O=C(COC(=O)CSc1nnc(-c2ccc(Cl)cc2)o1)Nc1cc(Cl)cc(Cl)c1	25.1% (inactive)

Compound	activation
COc1ccc(C2c3c(C)nn(-c4ccccc4)c3NC(=O)N2c2ccccc2)cc1 (configuration not stated)	-1.5% (inactive)
C/C(=N\NS(=O)(=O)c1ccc(Cl)cc1)c1ccc(NC(=O)c2ccco2)cc1	-2.4% (inactive)
COc1ccc(NS(=O)(=O)c2ccc(NC(=S)NC(=O)/C=C/c3ccc(C)cc3)cc2)nn1	3.8% (inactive)
CC(=O)c1ccc(NC(=O)Nc2ccc([N+](=O)[O-])cc2C)cc1	-2.3% (inactive)
CCOCCCNC(=O)C(=O)NCCCOCC	-2.3% (inactive)
CC(NC(=S)Nc1ccccc1)C1COc2ccccc2O1 (configuration not stated)	-1.1% (inactive)
CCCCC(O)(CCCC)C(=O)NN(C(=O)CCl)c1ccccc1	3.4% (inactive)
Cc1csc(=Nc2ccccc2)n1CCO	0.8% (inactive)
Cc1ccc(-c2nnc(-c3ccc(NC(=O)c4cccs4)cc3)o2)cc1	161% (active)
C=CCSc1nc(Cc2ccc(Cl)cc2)nc2ccccc12	69.1% (active)
Cc1ccc(-c2nn(-c3ccccc3)cc2C(=O)Nc2cccc(S(=O)(=O)N3CCOCC3)c2)cc1	-0.1% (inactive)
CCOc1ccc(NC(=O)COc2ccc(C(=O)NC3CCCc4ccccc43)cc2OC)cc1 (configuration not stated)	37% (inactive)
COC(=O)c1ccc(OCC(O)CN(CCO)CC(O)Cn2ccc3ccccc32)cc1 (configuration not stated)	8.9% (inactive)
Cc1ccc(-c2nc(C)sc2CC(=O)OCC(=O)Nc2c(F)cccc2F)cc1	-4% (inactive)
CCOC(=O)C1=C(C)N=C2c3ccccc3C(=O)C2C1c1ccc(Br)cc1 (configuration not stated)	4.9% (inactive)
Cc1ccc(-c2nnc(SCC(=O)N/N=C/c3cccs3)n2-c2ccc(C)cc2)cc1	9% (inactive)
CN(Cc1ccccc1)C(=O)COC(=O)c1ccccc1Nc1ccccc1	-2.4% (inactive)
CNc1ccc(NC(C)=O)cc1[N+](=O)[O-]	2.9% (inactive)
Fc1ccccc1CNC(=S)Nc1ccc(Cl)cc1	-7.2% (inactive)
CCN(C(=O)COC(=O)c1c(NC(C)=O)sc(C)c1C)C1CCS(=O)(=O)C1 (configuration not stated)	0.3% (inactive)
C/C(CC1CC(C)(C)OC1=O)=N/Nc1nc(-c2ccccc2)cs1 (configuration not stated)	-0.2% (inactive)
COc1ccc(Nc2nc(N)nc(CSC(=S)N3CCC(C)CC3)n2)cc1	2.4% (inactive)
O=C(Oc1ccc([N+](=O)[O-])cc1)c1ccc(Cl)c(S(=O)(=O)N2CCCCC2)c1	-4.7% (inactive)

Compound	activation
O=C(Nc1nnc(SCc2ccccc2Cl)s1)c1cccc([N+](=O)[O-])c1	-9.7% (inactive)
Cc1cc(C)cc(C(=O)N2CCN=C2SCc2ccc([N+](=O)[O-])cc2)c1	0.8% (inactive)
COc1cc(/C=N/NC(=O)CCc2n[nH]c(=O)[nH]c2=O)ccc1O	15.1% (inactive)
Cc1ccc(NC(=O)CN(C)Cc2ccc(F)cc2)c([N+](=O)[O-])c1	-1% (inactive)
CCOC(=O)NC(=O)CSc1nnc(SCCC(=O)O)s1	-3.3% (inactive)
CCN(CC)c1ccc([N+](=O)[O-])cc1C(=O)O	-7% (inactive)
CCc1c(C)sc(NC(=O)/C=C/c2ccc3c(c2)OCO3)c1C(=O)OC	9.1% (inactive)
CCc1nnc(NC(=O)C2CC(=O)N(c3ccc4c(c3)OCCO4)C2)s1 (configuration not stated)	5% (inactive)
Cc1ccc(S(=O)(=O)N2CCN(CC(=O)N/N=C/c3cc([N+](=O)[O-])ccc3Cl)CC2)cc1	-2.8% (inactive)
O=C(Nc1ccc2c(c1)OCO2)c1ccc(N2C(=O)c3ccccc3C2=O)cc1	23.5% (inactive)
CCOC(=O)c1cnc2ccc(F)cc2c1Nc1ccc2c(c1)OCCO2	4.3% (inactive)
Cc1ccc2[nH]cc(CCNC(=O)c3ccc([N+](=O)[O-])cc3)c2c1	-1.3% (inactive)
CCOC(=O)c1c(NC(=S)Nc2ccccc2C)sc2c1CCC2	2.8% (inactive)
Cc1ccc(O)c(CCc2ccccc2)n1	-3.8% (inactive)
COc1cc(OC)c(C(=O)OC(C)C(=O)Nc2cc(C(F)(F)F)ccc2Cl)cc1OC (configuration not stated)	4.1% (inactive)
O=C(NCCc1ccccn1)c1cc(-c2ccc(Cl)cc2)nc2ccccc12	0.7% (inactive)
CCOC(=O)C1CCN(c2ccc(C(=O)O)cc2[N+](=O)[O-])CC1	-3.3% (inactive)
COc1cccc(NC(=O)C(Sc2nc3ccccc3c(=O)n2CC(C)C)c2ccccc2)c1 (configuration not stated)	1% (inactive)
Cc1nn(C)c(Oc2ccccc2)c1CCNS(=O)(=O)c1ccc(F)cc1	4.8% (inactive)
Cc1cc(C)c[n+](-c2nc3ccccc3nc2[N-]S(=O)(=O)c2cccs2)c1	2.1% (inactive)
CCCn1c(SCC(=O)Nc2ccc(C)c(S(=O)(=O)N3CCOCC3)c2)n[nH]c1=O	-1.4% (inactive)
CC1(C)Cc2nc3sc4c(SCC(=O)NC(c5ccccc5)c5ccccc5)ncnc4c3cc2CO1	93.6% (active)
CN(C)CCCO/N=C(\c1ccccc1)c1ccncc1	3.7% (inactive)
